Consider twelve compounds from the supplement of paper PMC13380429.

The subject of assay [1] is Vero E6 infected with SARS-CoV-2. Kind of assay: morphology score (similarity to uninfected cells); higher = more like uninfected cells. Conditions: 24 h.
The test system is the same in assay [2]. Kind of assay: SARS-CoV-2 infection rate relative to infected DMSO; higher = more infection, active = 60 or less. Conditions: 24 h.

In the case of `CNC(=O)Oc1cccc2ccccc12` [carbaril] (10 µM), in assay [1], the morphology score stood at 0.025. The SARS-CoV-2 infection rate in assay [2] is 101% (inactive).

With `O=C(O)c1ccc(S(=O)(=O)N(Cl)Cl)cc1` [halazone] (10 µM), the morphology score in assay [1] is 0.13. Besides, the SARS-CoV-2 infection rate in assay [2] is 95% (inactive).

`Cc1[nH]c(=O)c(C#N)cc1-c1ccc2nccn2c1` [olprinone] (10 µM): in assay [1], the morphology score is 0.0999. Moreover, the SARS-CoV-2 infection rate in assay [2] is 104% (inactive).

`COc1cc(C(=O)NCc2ccc(OCCN(C)C)cc2)cc(OC)c1OC` [trimethobenzamide] (10 µM) showed a morphology score in assay [1] of 0.00196. For the same compound, the SARS-CoV-2 infection rate in assay [2] was 110% (inactive).

`Cc1nc(N)sc1-c1ccnc(Nc2ccc(N3CCOCC3)cc2)n1` (0.833333 µM) registered a morphology score in assay [1] of 0.443. For the same compound, the SARS-CoV-2 infection rate in assay [2] is 93% (inactive).

As to `O=C(O)C[C@H](O)C(=O)O` [malic-acid] (10 µM), the morphology score in assay [1] is -0.0659. The SARS-CoV-2 infection rate in assay [2] is 104% (inactive).

In turn, `COc1cc(Cc2cnc(N)nc2N)cc(OC)c1OC` [trimethoprim] (10 µM) displayed a morphology score in assay [1] of -0.0548. Also, the SARS-CoV-2 infection rate in assay [2] was 98.5% (inactive).

In assay [1], `O=C(Nc1cccc(C(F)(F)F)c1)Nc1ccc(Br)cc1-c1nnn[nH]1` (10 µM) displayed a morphology score of -0.0612. In assay [2], the SARS-CoV-2 infection rate was 108% (inactive).

Regarding `Cc1cc(N2CCOCC2)cc2[nH]c(-c3c(NC[C@@H](O)c4cccc(Cl)c4)cc[nH]c3=O)nc12` (0.833333 µM), the morphology score in assay [1] is 0.0224. In addition, the SARS-CoV-2 infection rate in assay [2] was 110% (inactive).

In the case of `Cc1ncc[nH]1` [2-methylimidazole] (10 µM), the morphology score in assay [1] is 0.049. The SARS-CoV-2 infection rate in assay [2] is 95% (inactive).

In the case of `CCC(=O)OCN1C(=O)C=CC1=O` (10 µM), the morphology score in assay [1] worked out at 0.14. Besides, in assay [2], the SARS-CoV-2 infection rate is 97% (inactive).

As to `COc1ccc(/C=C\c2cc(OC)c(OC)c(OC)c2)cc1OP(=O)(O)O` [fosbretabulin] (0.833333 µM), the morphology score in assay [1] was determined as 0.0485. In addition, in assay [2], the SARS-CoV-2 infection rate was 112% (inactive).
